Data: PubChem BioAssay AID588382 (National Center for Advancing Translational Sciences (NCATS), 2011)
Values joined by “and” are separate entries in the source; they are usually repeats but may differ in a detail not shown here. Identical values can stand only once. Hit rate of the full screen: of about 1,300 compounds, about 150 (12%) were called active. Where a call stands in place of a potency, no number is given. About 30% were inconclusive and are not listed. Calls follow the shape of the dose curve; as a rule, active = well fitted cell-killing curve with a large enough effect; inconclusive = small, poorly fitted or top-dose-only effect, or effect the other way; inactive = flat fitted curve, though single readings scatter. Many of the other results were omitted from the sample, so actives are more common in it than they were.

Experiment: qHTS of small molecules that selectively kill Giardia lamblia: Hit Validation in HepG2 cytotox;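 also: compound exposure lasted overnight at 37 deg C; nearly all actives have a fitted effect of over 55% in size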
Details: cell viability; Potency: HepG2 cytotoxicity; series mostly up to 38.3 µM
Source text: Giardia lamblia is a human pathogen afflicting impoverished nations, and the most common cause of outbreaks of diarrhea in the United States. Giardia has been classified by the CDC as a category B bioterrorism organism. The favored anti giardiasis drugs in the US are metronidazole or tinidazole, compounds that have undesirable side effects. Moreover, increasing resistance to drug regimes and recurrence are a concern. It is thus clear that alternative drug treatments are needed.
In a collaboration between the University of Maryland, College Park and the NIH Chemical Genomics Center, a bioluminescence Giardia viability assay based on the trophozoites' ATP content was developed. This assay is suitable for high throughput screening, and miniaturized the assay for compound screening in 1536-well plates. The goal of the project is to screen the Molecular Libraries Small Molecule Repository (MLSMR) for compounds that selectively kill Giardia trophozoites. This counterscreen looks at the toxicity of the compounds against the human HepG2 cell line.
NIH Chemical Genomics Center [NCGC]
NIH Molecular Libraries Probe Centers Network [MLPCN]
Assay Submitter (PI): Osnat Herzberg, University of Maryland, College Park, MD.
4 uL of HepG2 cells ae dispensed into white 1536-well plates. They are incubated overnight at 37 deg C and then 23 nL of compounds are transferred to the wells with a pintool. Plates are incubated overnight at 37 deg C. 2 uL of ATPLite is added and the plates are incubated for 15 min at room temperature before they are read on the ViewLux for luminiescence.
Potency is read from the fitted curve at half-maximal effect.

Question: Which Potency does the source give for O=[N+]([O-])c1ccc(CSc2nnc(-c3cccnc3)o2)cc1 here?
Answer: The Potency was “inactive”.

Question: With O=C(Nc1nnc(SCC(=O)N2CCOCC2)s1)c1ccccc1 as the compound, how does the Potency read?
Answer: The Potency was 2.33 µM (active).

Question: For COc1cc2c(cc1OC)CN(C(=O)c1ccc([N+](=O)[O-])o1)CC2, which Potency is on record?
Answer: Its Potency is “inactive”.

Question: With CC1CC(C)C(=NNC(N)=O)C(C(O)CC2CCC(=O)NC2=O)C1 (centres undefined) as the compound, how does the Potency read?
Answer: The Potency was “inactive”.

Question: Which Potency does the source give for CC(NC(=O)Cn1cc(Br)c([N+](=O)[O-])n1)c1ccccc1 (centres undefined) here?
Answer: The Potency was “inactive”.

Question: With O=[N+]([O-])c1ccc(N2CCN(Cc3ccc([N+](=O)[O-])o3)CC2)cc1 as the compound, how does the Potency read?
Answer: Its Potency is “inactive”.

Question: With O=C(CCN1C(=O)c2ccccc2C1=O)Nc1ccccc1C(F)(F)F as the compound, how does the Potency read?
Answer: Its Potency is “inactive”.

Question: With O=C(COc1cccnc1[N+](=O)[O-])NCc1ccco1 as the compound, how does the Potency read?
Answer: Its Potency is “inactive”.

Question: For N=NC(=O)c1ccccc1Nc1c(O)[nH]c2ccccc12, which Potency is on record?
Answer: The Potency was 16.5 µM (active).

Question: Which Potency does the source give for CCOC(=O)N/N=C\c1ccc([N+](=O)[O-])s1 here?
Answer: The Potency was “inactive”.

Question: With Cc1nc2ccccc2n1/N=C/c1ccc([N+](=O)[O-])s1 as the compound, how does the Potency read?
Answer: The Potency was 16.5 µM (active).

Question: For CCOc1ccc(-c2cc(C(=O)N3CCN(c4ccccn4)CC3)c3ccccc3n2)cc1, which Potency is on record?
Answer: The Potency was 1.65 µM (active) and 414 nM (active).

Question: Which Potency does the source give for O=c1sc(N2CCN(c3ccc(F)cc3)CC2)nc2ccsc12 here?
Answer: Its Potency is “inactive”.

Question: With COc1ccc(C(=O)c2c3ccccc3[n+]([O-])n2CCCN)cc1 as the compound, how does the Potency read?
Answer: Its Potency is “inactive”.

Question: Which Potency does the source give for O=[N+]([O-])c1ccc(COn2nnc3ccccc32)cc1 here?
Answer: The Potency was “inactive”.

Question: With O=[N+]([O-])c1c(C(Cl)Cl)nn(-c2ccccc2)c1N1CCOCC1 as the compound, how does the Potency read?
Answer: The Potency was “inactive”.

Question: With O=C(CSc1ccsc1[N+](=O)[O-])NC1CCCC1 as the compound, how does the Potency read?
Answer: The Potency was “inactive”.

Question: With COc1ccc(OC)c(CCNC(=O)CSc2ccsc2[N+](=O)[O-])c1 as the compound, how does the Potency read?
Answer: Its Potency is “inactive”.

Question: For Cc1ccc(Nc2ccc([N+](=O)[O-])nc2[N+](=O)[O-])cc1, which Potency is on record?
Answer: Its Potency is “inactive”.

Question: Which Potency does the source give for CC(=O)c1ccc(NC(=O)COC(=O)c2ccccc2N=Nc2ccc(N(C)C)cc2)cc1 here?
Answer: The Potency was “inactive”.

Question: For Cc1ccc(OCC(=O)Nc2cc(S(=O)(=O)N3CCOCC3)ccc2Cl)c([N+](=O)[O-])n1, which Potency is on record?
Answer: The Potency was “inactive”.

Question: Which Potency does the source give for Cc1cnc([N+](=O)[O-])n1CCOC(=O)NC(=O)c1cccc(F)c1 here?
Answer: Its Potency is “inactive”.

Question: With COc1cc2sc(-c3ccccc3OC)c(-c3ccc(O)cc3)c2cc1OC as the compound, how does the Potency read?
Answer: The Potency was “inactive”.

Question: For Cc1ccc(C(=O)c2c3ccc([N+](=O)[O-])cc3[n+]([O-])n2CCC(N)=O)cc1, which Potency is on record?
Answer: The Potency was “inactive”.

Question: For NS(=O)(=O)c1ccc(Nc2ncccc2[N+](=O)[O-])cc1, which Potency is on record?
Answer: Its Potency is “inactive”.

Question: For O=C(Nc1cccc2ccccc12)C12CC3CC(C1)CC(n1cnc([N+](=O)[O-])n1)(C3)C2, which Potency is on record?
Answer: Its Potency is “inactive”.

Question: For Cc1ccc(NC(=O)COc2cccnc2[N+](=O)[O-])cc1S(=O)(=O)N1CCCCC1, which Potency is on record?
Answer: Its Potency is “inactive”.

Question: Which Potency does the source give for O=c1c(-c2ccc(F)cc2)coc2cc(O)ccc12 here?
Answer: Its Potency is “inactive”.

Question: Which Potency does the source give for O=C(Nc1ccc(-c2nc3ncccc3o2)cc1)c1ccc([N+](=O)[O-])o1 here?
Answer: The Potency was 4.65 µM (active).

Question: For O=C(CNC(=O)c1ccccc1F)N/N=C/c1cc(Br)ccc1OCc1ccccc1, which Potency is on record?
Answer: The Potency was “inactive”.

Question: For CCCCCN=Cc1c(C)[nH]n(-c2nc3ccccc3s2)c1=O, which Potency is on record?
Answer: The Potency was 0.329 µM (active).

Question: For CC(NC(=O)c1ccc(N(C)C)c([N+](=O)[O-])c1)c1ccc(-n2ccnc2)cc1 (centres undefined), which Potency is on record?
Answer: The Potency was “inactive”.

Question: With CCOc1ccc(-c2c(C(=O)N/N=C/c3ccc(C)s3)nnn2-c2nonc2N)cc1 as the compound, how does the Potency read?
Answer: Its Potency is “inactive”.

Question: With C(=C\c1nc2ccccc2s1)/c1ccc2c(c1)OCO2 as the compound, how does the Potency read?
Answer: The Potency was 2.07 µM (active).

Question: For CN1C(=O)/C(=C/c2ccc(O)c([N+](=O)[O-])c2)N(C)C1=S, which Potency is on record?
Answer: Its Potency is “inactive”.

Question: With O=[N+]([O-])c1nn(-c2ccc3c(c2)OCCO3)n(O)c1=Nc1ccc(Cl)cc1 as the compound, how does the Potency read?
Answer: Its Potency is “inactive”.

Question: With Cn1nc(N)c2c(-c3ccccc3)c(C#N)c(N)nc21 as the compound, how does the Potency read?
Answer: Its Potency is “inactive”.

Question: With CC(=O)c1c(COC(=O)c2ccccc2Cl)nc2ccccc2[n+]1[O-] as the compound, how does the Potency read?
Answer: The Potency was “inactive”.

Question: With Oc1cccc(-c2nnc(-c3cccc(O)c3)nn2)c1 as the compound, how does the Potency read?
Answer: The Potency was 3.69 µM (active).

Question: For COCCCn1[nH]c2c3c(ccc2c1=O)C(=O)c1ccccc1C3=O, which Potency is on record?
Answer: Its Potency is “inactive”.

Question: Which Potency does the source give for CC(=O)NC(Cc1cccc(F)c1)C(=O)NC1CCN(c2ncccc2[N+](=O)[O-])CC1 (centres undefined) here?
Answer: The Potency was “inactive”.

Question: With COC(=O)[C@@]1(Cc2ccc(OC)cc2)[C@H]2c3cc(C(=O)N4CCCC4)n(CCn4cc([N+](=O)[O-])nc4C)c3C[C@H]2CN1C(=O)c1ccccc1 as the compound, how does the Potency read?
Answer: The Potency was “inactive”.

Question: With CCN(CC)C(=O)Cn1cc([N+](=O)[O-])cc1[N+](=O)[O-] as the compound, how does the Potency read?
Answer: Its Potency is “inactive”.

Question: Which Potency does the source give for COc1ccc(-n2nc([N+](=O)[O-])c(=NCc3ccc4c(c3)OCO4)n2O)cc1 here?
Answer: Its Potency is “inactive”.

Question: With O=C(Nc1ccccc1N1CCN(C(=O)c2ccccc2)CC1)c1ccc([N+](=O)[O-])o1 as the compound, how does the Potency read?
Answer: The Potency was “inactive”.

Question: Which Potency does the source give for O=C(COc1cccnc1[N+](=O)[O-])Nc1ccc2c(c1)CCC2 here?
Answer: The Potency was “inactive”.

Question: For O=C(COc1cccnc1[N+](=O)[O-])Nc1ccc2c(c1)OCO2, which Potency is on record?
Answer: The Potency was “inactive”.

Question: With O=C(COc1cccnc1[N+](=O)[O-])NCc1ccc(F)cc1 as the compound, how does the Potency read?
Answer: Its Potency is “inactive”.

Question: For CN(C(=O)c1ccc(F)c(S(=O)(=O)N2CCOCC2)c1)C1CCCCC1, which Potency is on record?
Answer: The Potency was “inactive”.
